From PubChem BioAssay AID1508600 (Functional Genomics Laboratory (NCATS/FGL), 2020) come the findings set out here.

Among all 53,000 sequences or so, about 3,700 (7%) were called active.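 The calls were made as follows: active = gene knockdowns whose robust z-score for IL-1 alpha signal is at least 2 or at most -2, so actives lie on both sides; inactive = the rest.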 Shown is part of a subset that was picked to be rich in actives.

The assay is described as follows: Components of the Cytosolic LPS Sensing Pathway: Gene Identification via Genome-wide siRNA Screen.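 Also: robust z of the log signal after scaling to non-targeting control siRNA wells of the plate.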 Conditions: RAW264.7 macrophages, IL-1a HTRF, actives lie on both sides, screened at 100 nM (by protocol), cells primed 5 h with Pam3CSK4 first. In outline:
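RAW264.7 mouse macrophages reverse-transfected with single siRNAs (100 nM final) for 48h, primed with Pam3CSK4 for 5 hours, then transfected with LipidA for 24 hour. Supernatant IL-1a read by HTRF; values normalized to negative-control median, log-transformed robust z-scores.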
(TR-FRET usually uses a lanthanide donor and a delayed reading to cut background.)
As for CCUAUCUCCCUGUUCGAUATT against Rab36, the z-score was -1.01 (inactive).
For the sequence GCAACUAUGAACAAGAAUCTT against Grm3, the z-score is -0.0322 (inactive).
With GGCUUUUGAAAAGUUCACATT against Rnf32 the figure was -2.05 (active); with GGCACUACCACAAGUAUAGTT against 1700073E17Rik, 0.0893 (inactive); with GGAAAGCACCCAAGAAAUGTT against Gspt1, -0.915 (inactive).
With GGCAUGACUGGACUGAAAATT against Ythdf3 the figure was -0.976 (inactive); with GGGCUUUGGACAUCUCCUATT against Serpina3c, -1.98 (inactive); with GGCAUACAAAGCCCUCUAUTT against Kcnrg, -0.457 (inactive).
With GGAGCAGUUGUGUUUAACATT against Psg17 the figure was 0.596 (inactive).
In the case of GCCACAACUCCAGAUGCCUTT against Olfr937, the z-score was -2.64 (active).
With CCACUAUUUAAUCUUACCGTT against Hoxc13 the figure was 0.175 (inactive); with GGCUGUCCGUACCUAUAAATT against Cpb1, -1.26 (inactive); with CCGAAGUCAAUGAAGCUCUTT against Gcsh, -2.13 (active).
With CGACUCUUACCAACCUUUUTT against Lhx2 the figure was 0.477 (inactive); with CCUACAGAAUAGAAAAUUCTT against Elmod2, -0.161 (inactive); with CGGUCUAAAUUUCCGGUCATT against Elane, -0.205 (inactive).
With GGCAUCAAGUGACUUAUAATT against Zfp772 the figure was 2.47 (active).
Turning to GGAGAGAGGGAAAAAAGAATT against Sox4, the z-score was -0.317 (inactive).
On to GGAAAGCUUUCUUCACCUGTT against Olfr206, for which the z-score is -1.73 (inactive).
With GCAGUCGAUGUCAAGGUUATT against Plekhf2 the figure was 0.473 (inactive).
With GCUAAUAAUGGUCAAAGCCTT against Prrt3 the figure was -0.963 (inactive); with GGUUAGGUUGAUGAAUAAGTT against Eif4ebp2, 2.46 (active).
Regarding GGUGAUGAUGUCCAGAAGUTT against Kdm4d, the z-score was -0.913 (inactive).
With CCUUGAGAAAGCUCCAGUUTT against Cldn9 the figure was 0.0773 (inactive); with GGGCAAACCGGAAAAACAGTT against Ccdc71, -2.06 (active).
For the sequence “GCACUCCACUCUUCCAUCATT against Cxcl16”, the z-score was 0.35 (inactive).
With GGAAAUGCUACUGCUUGGATT against 1700030K09Rik the figure was 1.2 (inactive).
With GGAAGACAAAGUCUGGGUGTT against Hpx the figure was -0.915 (inactive); with GGAGAAGGAGCUGGAAACGTT against Cttn, 0.645 (inactive).
Turning to GGGCAAAAUACAAAAGGAGTT against Mlph, the z-score is -0.9 (inactive).
